SMILES strings stand for the structures. Out of some 340,000 compounds screened, about 1,400 (0.41%) were called active. The full list was thinned out, with actives kept by preference. Values without a mark were called inactive.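 How the source made its calls: active means response above a set limit, near 3 SD of response in nonfluorescent compounds (cut at about 42% in these data); inactive means the rest.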

The test deals with Beta-2 adrenergic receptor (Homo sapiens) (UniProt P07550). Description: beta2AR agonists driving receptor internalization, primary screen, cell-based, FAP fluorogen, flow cytometry (AID 504454). The settings on record: Am2.2-beta2AR cells, hits give high values, concentration not given here. On the technique in general: Flow cytometry measures light scatter and fluorescence of single cells or particles in a stream.
Beta-2 adrenergic receptor (Homo sapiens), sequence (P07550 whole entry, looked up): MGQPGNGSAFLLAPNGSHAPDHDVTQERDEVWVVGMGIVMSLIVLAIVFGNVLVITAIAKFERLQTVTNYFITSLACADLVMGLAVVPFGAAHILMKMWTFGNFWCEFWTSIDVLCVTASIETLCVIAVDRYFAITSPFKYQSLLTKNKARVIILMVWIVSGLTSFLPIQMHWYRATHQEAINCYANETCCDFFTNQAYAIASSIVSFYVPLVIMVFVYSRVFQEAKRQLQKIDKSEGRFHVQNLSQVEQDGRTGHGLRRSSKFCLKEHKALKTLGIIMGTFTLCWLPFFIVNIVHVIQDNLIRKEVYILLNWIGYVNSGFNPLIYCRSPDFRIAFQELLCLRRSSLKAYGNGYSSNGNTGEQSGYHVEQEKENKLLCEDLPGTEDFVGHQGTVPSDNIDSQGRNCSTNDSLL
For the compound `COc1ccccc1NC(=O)Nc1nc(CC(=O)Nc2ccccc2F)cs1`, the response was 1.09%.

For the compound `COC(=O)c1ccccc1NC(=O)C1CCN(S(=O)(=O)c2cc(OC)ccc2OC)CC1`, the response is 4.15%.

`O=C1C(=O)N(CC2COc3ccccc3O2)c2ccccc21` (stereo unspecified): the response is 45.6% (active).

Consider `COc1ccc2c(c1OC)C(=O)OC2Nc1nc(-c2ccccc2)cs1` (stereo unspecified), for which the response is 43.4% (active).

`COC(=O)c1c(NC(=O)C2CC(C)=C(C)CC2C(=O)O)sc2c1CCCCC2` (stereo unspecified): the response was 4.27%.

As to `CCCN(Cc1cc2cccc(C)c2[nH]c1=O)S(C)(=O)=O`, the response is 9.7%.

In the case of `Cc1ccc(NC(=O)COC(=O)C2C3CC4OC(=O)C2C4C3)cc1Cl` (stereo unspecified), the response is 5.53%.

In the case of `CCCCN(CC)C(=O)C1CCCN(S(=O)(=O)c2cccc3nsnc23)C1` (stereo unspecified), the response was -4.41%.

For `CC(C)CCN(C(=O)c1csnn1)C(C(=O)NC1CCCC1)c1ccccc1` (stereo unspecified), the response is 7.85%.

For the compound `CCC(C)(C)NC(=O)CN(C(=O)C(=O)Nc1ccc2c(c1)OCCO2)C(C)(C)CC`, the response is 0.65%.

For the compound `COc1ccc(NC(=O)c2sc3nc(C)nc(N4CCN(c5ccccn5)CC4)c3c2C)c(OC)c1`, the response was 16.2%.

Consider `CC(=O)OCCOCn1cnn2c(=O)c(Br)c(C)nc12`, for which the response is -5.29%.

`CCCCNC(=S)NNC(=O)c1cc(C)on1`: the response was 8.38%.

As for `CCCOCC(O)CC(CC)C(=O)NNC(=S)Nc1ccccc1` (stereo unspecified), the response is 2.14%.

For `COc1ccnc(Oc2ccccc2)c1-c1ncn[nH]1`, the response was 1.34%.

For `COc1cc(O)c2c(=O)c3c(O)c(O)ccc3oc2c1OC`, the response is 27.1%.

Turning to `NC(N)=Nc1nc(-c2ccccc2)c2cc(Cl)ccc2n1`, the response was 8.97%.

Consider `CSCCNC(=O)c1ccc2nc(Cc3ccccc3F)oc2c1`, for which the response is 1.28%.

For the compound `O=C(/C=C/c1ccc(Cl)c([N+](=O)[O-])c1)c1cccnc1`, the response is 77.9% (active).

In the case of `O=C(N/C(=C\c1ccc([N+](=O)[O-])cc1)C(=O)N1CCOCC1)c1cccc(Br)c1`, the response is 3.33%.

Take `COc1ccc2c(c1OC)C(=O)N(c1ccc(O)cc1)C2`: the response is 5.16%.

On to `CCn1c(SCC(=O)NNC(=O)c2ccc(OC)cc2)nnc1C(C)C`, for which the response is 76.2% (active).

With `COc1ccc(CCNC(=O)C(=O)Nc2ccc3nc4n(c(=O)c3c2)CCCCC4)cc1OC`, the response is -7.18%.

With `CCOC(=O)/C(C#N)=C/c1ccc(OCC(=O)Nc2ccccc2)c(OC)c1`, the response was 46.3% (active).

As to `NC(=O)C1(N2CCCC2)CCN(Cc2ccccc2)CC1`, the response is -1.07%.

Take `O=S(=O)(c1ccccc1)c1nc(Cc2ccccc2)oc1N1CCOCC1`: the response was 6.12%.

Regarding `O=C(NCCCn1ccnc1)C1CCCN(S(=O)(=O)c2cc(Cl)ccc2Cl)C1` (stereo unspecified), the response is 105% (active).

Turning to `CC(=O)Nc1ccc(NC(=O)COC(=O)c2ccccc2C(=O)c2ccccc2)cc1`, the response was -9.28%.

As for `CC(C)NC(=O)COCc1cc(-c2ccc3c(c2)OCO3)on1`, the response is -5.4%.

Take `COc1ccc(OC(C)C(=O)Nc2cccnc2)cc1` (stereo unspecified): the response was -1.88%.

For `O=C(Nc1ccc([N+](=O)[O-])cc1)C1CC12CCC2` (stereo unspecified), the response is -2.03%.

Take `COc1cc(/C=C2\SC(=O)NC2=O)ccc1OCc1ccc(Cl)nc1`: the response is 12.6%.

`CCCCN(C(=O)c1ccc(OC(F)(F)F)cc1)c1c(N)n(CCC)c(=O)[nH]c1=O`: the response is 7.36%.

Regarding `CN(C)S(=O)(=O)Oc1ccccc1C(=O)Nc1ccccc1Cl`, the response is 1.66%.

For `O=C(COc1ccccc1F)Nc1nc(-c2ccccn2)cs1`, the response was -6.34%.

Consider `O=C(N/C(=C\c1ccc([N+](=O)[O-])cc1)C(=O)N1CCCCC1)c1ccco1`, for which the response was 72.5% (active).

In the case of `CS(=O)(=O)N1CCN(CC(=O)NC2CCCC2)CC1`, the response was -2.25%.

Turning to `COC(=O)c1[nH]c2ccccc2c1NC(=O)CN1CCCc2ccccc21`, the response is 6.44%.

For `COc1ccc2ccccc2c1CNc1nnnn1C`, the response is -4.52%.

`COc1cc2c(cc1OC)C(/C=C/c1ccco1)=NCC2`: the response is -9.05%.

Take `Cc1snc(SCc2c(F)cccc2Cl)c1C#N`: the response is -7.91%.

Regarding `CS(=O)(=O)NCc1ccc(C(=O)NCc2ccccc2)cc1`, the response was -3.96%.

Regarding `COc1cccc(NC(=O)c2ccc3c(SCC(=O)O)c4c(nc3c2)CCCC4)c1`, the response is 1.27%.

As for `CCOC(=O)c1c(-c2ccccc2)oc2cc(Br)c(O)cc12`, the response was -5.83%.

As to `COc1ccc(C[C@H]2CN3C(=NC[C@H]3C)N2CCNC(=O)CCC2CCCCC2)cc1`, the response was 8.82%.

As for `c1ccc(CC2CCN(c3nc4ccccc4n4cnnc34)CC2)cc1`, the response is 68% (active).

As for `CSc1ccc(CNC(=O)c2ccc(NC(=O)C3=CSCCO3)cc2)cc1`, the response is 98.2% (active).

As to `COC(=O)c1ccc(C23CC4(C2)[C@H](CN(Cc2cccnc2)[C@@H]4c2ccccc2)C3c2ccc(Cl)nc2)cc1` (stereo partly specified), the response is 5.54%.

With `Clc1ccc2nc(-c3ccccc3)nc(C(Cl)Cl)c2c1`, the response was 50% (active).

`CCc1nc(N2CCN(C(C)=O)CC2)c2c3c(sc2n1)CCCC3`: the response is -8.93%.

Take `S=c1[nH]nc(Nc2ccccc2)s1`: the response was 16.4%.

As for `O=S(=O)(Nc1ccc2[nH]ncc2c1)c1ccccc1Cl`, the response was 60.7% (active).

Consider `CCOc1ccccc1N1C(=O)CC(Sc2nccc(C)n2)C1=O` (stereo unspecified), for which the response is 47.5% (active).

For the compound `COc1ccccc1/C=C/C(=O)NC(=S)N1CCOCC1`, the response is -6.28%.

As to `O=[N+]([O-])c1ccc(NC(=S)N2CCN(c3ccccn3)CC2)cc1`, the response was -2.61%.

On to `Cc1ccc(CNC(=O)CCC(=O)N2CC(C)Sc3ccccc32)cc1` (stereo unspecified), for which the response is -5.01%.

`Cn1c(=S)sc2ccc3ccccc3c21`: the response is 59.5% (active).

Turning to `CC(=O)Nc1ccc(Nc2c([N+](=O)[O-])cc(S(C)(=O)=O)cc2[N+](=O)[O-])cc1`, the response was 2.64%.

In the case of `CCCOc1ccc(C2c3c(oc4cc(C)c(C)cc4c3=O)C(=O)N2CCCN2CCOCC2)cc1` (stereo unspecified), the response is -4.95%.

As for `Cc1nc2ccccc2nc(C)c1=NOCc1ccc(Cl)cc1Cl`, the response was -2.95%.

Consider `Cc1ccc(NC(=O)COc2ccc(/C=C3/NC(=O)NC3=O)cc2)cc1`, for which the response was 7.62%.

On to `Cc1ccc(Sc2cc(N3CCOCC3)nc(-c3ccccc3)n2)cc1`, for which the response was 42.7% (active).

Consider `O=C(CN1CCN(c2cccc(Cl)c2)CC1)Nc1ccc(S(=O)(=O)N2CCOCC2)cc1`, for which the response was -2.92%.

Take `COc1cc(C(=O)NCc2ccncc2)cc(Br)c1OCc1ccccc1`: the response was 7.17%.

Regarding `COCCn1c(C)cc(C(=O)CSc2nnc(C3CC3)n2C2CC2)c1C`, the response was 6.93%.

With `Cc1cc(C)cc(C(=O)N(CCc2ccccc2)C2=CC3CCC(C2)N3C)c1` (stereo unspecified), the response was 11.3%.

`CC(C)(C)NC(=O)CN(C(=O)c1ccc(Cl)nc1)c1cccc2ccccc12`: the response is 1.65%.

For the compound `CCCCNc1c(-c2cccc(Sc3ccc(OC)cc3)c2)nc2ccccn12`, the response is 45% (active).

As for `COc1ccc(OC)c(CCNC(=O)CCn2ccc3cc(S(=O)(=O)N4CCCC4)ccc32)c1`, the response is 1.18%.

Consider `COc1ccc(CCC(=O)c2ccc(OC)cc2)cc1`, for which the response was -1.6%.

`Cc1ccccc1OCCC(=O)OCC(=O)NCCc1ccc(S(N)(=O)=O)cc1`: the response was -1.82%.

On to `CCN(CC)C(=O)CSc1nnc(CNc2ccc(F)cc2)n1Cc1ccco1`, for which the response is -1.42%.

Consider `O=C(O)CCn1c(O)c(C=C2N=c3ccccc3=N2)sc1=S`, for which the response was -0.19%.

On to `Cc1nc2ccccc2c(C(=O)O)c1-c1ccccn1`, for which the response was 5.02%.

With `CSc1ccc(S(=O)(=O)N2CCC(C(=O)NCCc3ccccc3)CC2)cc1`, the response is 21.2%.

`O=S(=O)(Nc1ccc2cn[nH]c2c1)c1ccccc1`: the response is 4.15%.

Regarding `O=C(/C=C/c1ccc(Cl)cc1Cl)c1cccnc1`, the response is 6.98%.

Turning to `CSc1ccc(CCNC(=O)C2CCN(c3nnc(-n4cccc4)s3)CC2)cc1`, the response was 77.9% (active).

Turning to `CCOC(=O)c1cnc2c(c(C)nn2CC)c1Cl`, the response was 0.74%.

For `Cc1nnc(SCC(=O)N2c3ccccc3C(C)(c3ccc(Cl)cc3)CC2(C)C)s1` (stereo unspecified), the response was 5.93%.

`O=C(N/C(=C/c1ccc(Cl)cc1)C(=O)N1CCCCC1)c1ccco1`: the response was 6.34%.

Consider `CSc1ccc(S(=O)(=O)NCC(=O)OCC(=O)NC2(C#N)CCCCC2)cc1[N+](=O)[O-]`, for which the response is 5.12%.

`COc1cccc2[nH]c(C(=O)NCCc3ccccc3)cc12`: the response was 1.88%.

In the case of `CC(C)CCNC(=O)c1ccc2c(Cl)c3c(nc2c1)CCC3`, the response was -1.39%.

For `COc1ccc(CC(=O)Nc2nc(-c3ccc(F)c(F)c3)cs2)cc1OC`, the response was 44% (active).

As to `CCCCN=C1N/C(=C\c2ccco2)C(=O)N1c1ccccc1`, the response was 0.77%.

As to `O=C(Nc1ccc(N2CCOCC2)cc1)c1ccc(-c2ccccc2[N+](=O)[O-])o1`, the response is 15.6%.

`Cc1nc2ccccc2c(-c2ccccc2)c1C(=O)c1ccccc1`: the response was 105% (active).

In the case of `O=C(O)c1cc(S(=O)(=O)Nc2ccc3cn[nH]c3c2)ccc1Br`, the response was 7.91%.

Regarding `O=C(O)c1ccc(Cn2cnc3c(=S)nc[nH]c32)cc1`, the response was 5.59%.

In the case of `Cc1ccc(S(=O)(=O)N(CC(=O)NN=C2CCN(C)CC2)c2ccc(F)cc2)cc1`, the response is -3.48%.

As for `COc1ccc(OC)c(NC(=O)c2sc3nc(C)cc(C)c3c2N)c1`, the response is 72.5% (active).

For the compound `COc1ccc(Cl)cc1NC(=O)CN1CCN(C(=O)N2CCOCC2)CC1`, the response is 1.88%.

As to `CCOc1cc(C)c(S(=O)(=O)NCc2ccccn2)cc1C`, the response is -7.14%.

With `N#Cc1cccc(NC(=O)COC(=O)c2ccccc2C(=O)c2ccc(Cl)c([N+](=O)[O-])c2)c1`, the response is 46.3% (active).

With `CCOC(=O)c1ccc(NC(=O)Cn2cnc3cc(C)c(C)cc32)cc1`, the response is 9.03%.

With `COc1ccc(C2=Nn3c(nnc3-c3ccccc3OC)SC2)cc1OC1CCCC1`, the response was 29.8%.

As to `O=C1c2ccccc2C(=O)N1CCC#Cc1ccc2cc(C3(O)CCCCC3)oc(=O)c2c1`, the response is 5.43%.

`O=C(CN1C(=O)C2C3C=CC(C3)C2C1=O)NCC1COc2ccccc2O1` (stereo unspecified): the response was 1.48%.

As for `O=C(/C=C/c1ccco1)NC(=S)Nc1ccccc1Br`, the response was 12.9%.

Turning to `COc1cc(/C=C2\Oc3ccc(C#Cc4ccc(O)cc4)cc3C2=O)cc(OC)c1`, the response was -8.05%.

For the origin of these results see PubChem BioAssay AID504454 (NMMLSC, 2011).
